PubChem BioAssay AID1159580 (chemical genetic matrix, 2015)
About 2,000 (36%) of roughly 5,500 compounds were called active. Another 18% or so got no clear call; they are omitted. Rule as the data show it: active = normalized growth mostly below about 0.91 (no sharp cut-off); inconclusive = no clear call, values can overlap the other calls; inactive = mostly above about 0.92. The list shows a part of the results.

Assay: chemical genetic growth profiling, strain panel (AID 1159580);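 also: tested at 20 µM; growth read once vehicle control cultures reached saturation at 30 °C; 1 = growth at the plate median or of vehicle wells; lower values mean less growth of the strain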
Conditions: growth OD
[1] = S. cerevisiae deletion strains, locus YAL013W, strain DEP1, hits give low values
[2] = S. cerevisiae deletion strains, locus YAL040C, strain CLN3, hits give low values
[3] = S. cerevisiae deletion strains, locus YCL061C, strain MRC1 (second series), hits give low values
[4] = S. cerevisiae deletion strains, locus YDR150W, strain NUM1, hits give low values
[5] = S. cerevisiae deletion strains, locus YDR363W, strain ESC2, hits give low values
[6] = S. cerevisiae deletion strains, locus YER002W, strain NOP16, hits give low values
[7] = S. cerevisiae deletion strains, locus YJR075W, strain HOC1, hits give low values
[8] = S. cerevisiae deletion strains, locus YMR307W, strain GAS1, hits give low values
[9] = S. cerevisiae deletion strains, locus YNL153C, strain GIM3, hits give low values
[10] = S. cerevisiae deletion strains, locus YNL175C, strain NOP13, hits give low values
[11] = S. cerevisiae deletion strains, locus YNL197C, strain WHI3, hits give low values
[12] = S. cerevisiae deletion strains, locus YNL224C, strain SQS1, hits give low values
[13] = S. cerevisiae deletion strains, locus YOR083W, strain WHI5 (second series), hits give low values
[14] = S. cerevisiae deletion strains, locus YPL055C, strain LGE1, hits give low values
[15] = S. cerevisiae deletion strains, locus YPL241C, strain CIN2, hits give low values
[16] = S. cerevisiae deletion strains, locus YGR078C, strain PAC10, hits give low values
[17] = S. cerevisiae deletion strains, locus YNL322C, strain KRE1, hits give low values
[18] = S. cerevisiae deletion strains, locus YBR229C, strain ROT2, hits give low values
[19] = S. cerevisiae deletion strains, locus YCL061C, strain MRC1, hits give low values
[20] = S. cerevisiae deletion strains, locus YDL101C, strain DUN1, hits give low values
[21] = S. cerevisiae deletion strains, locus YDL134C, strain PPH21, hits give low values
[22] = S. cerevisiae deletion strains, locus YEL061C, strain CIN8, hits give low values
[23] = S. cerevisiae deletion strains, locus YHR030C, strain SLT2, hits give low values
[24] = S. cerevisiae deletion strains, locus YHR087W, strain rtc3, hits give low values
[25] = S. cerevisiae deletion strains, locus YJR043C, strain POL32, hits give low values
[26] = S. cerevisiae deletion strains, locus YKL190W, strain CNB1, hits give low values
[27] = S. cerevisiae deletion strains, locus YLR039C, strain RIC1, hits give low values
[28] = S. cerevisiae deletion strains, locus YLR058C, strain SHM2 (second series), hits give low values
[29] = S. cerevisiae deletion strains, locus YLR085C, strain ARP6, hits give low values
[30] = S. cerevisiae deletion strains, locus YLR262C, strain YPT6, hits give low values
[31] = S. cerevisiae deletion strains, locus YML094W, strain GIM5, hits give low values
[32] = S. cerevisiae deletion strains, locus YMR219W, strain ESC1, hits give low values
[33] = S. cerevisiae deletion strains, locus YMR263W, strain SAP30, hits give low values
[34] = S. cerevisiae deletion strains, locus YNL298W, strain CLA4 (second series), hits give low values
[35] = S. cerevisiae deletion strains, locus YNR030W, strain Alg12, hits give low values
[36] = S. cerevisiae deletion strains, locus YPR135W, strain CTF4, hits give low values
[37] = S. cerevisiae strains, strain wild type, hits give low values

Measured: normalized growth

COC1(C2=NCCN2)COc2ccccc2O1 (stereo not drawn)
inactive: [1] 1 | [2] 1.01 | [3] 1.01 | [4] 1.02 | [5] 0.995 | [6] 1 | [7] 1.01 | [8] 0.998 | S. cerevisiae deletion strains, locus YNL128W, strain TEP1, hits give low values 0.995 | [9] 1.03 | [10] 1 | [11] 1.01 | [12] 1.01 | [13] 1.02 | [14] 0.996 | [15] 1.01

Nn1nnc2ccccc21
inactive: [1] 1.01 | [2] 1.02 | [3] 1.01 | [5] 1 | [6] 1.01 | [16] 1.01 | [10] 0.991 | [11] 1.01 | [12] 0.998 | [17] 1.02 | [13] 0.998 | [14] 1.02

N#CCCNc1cc(C(F)(F)F)cc(C(F)(F)F)c1
active: [7] 0.883
inactive: [1] 0.98 | [18] 0.985 | [19] 0.96 | [20] 0.986 | [21] 0.99 | [4] 0.96 | [22] 0.975 | [16] 0.947 | S. cerevisiae deletion strains, locus YGR229C, strain SMI1, hits give low values 0.981 | [23] 0.867 | [24] 0.989 | S. cerevisiae deletion strains, locus YJL187C, strain SWE1, hits give low values 0.986 | [25] 0.97 | [26] 0.981 | [27] 0.848 | [28] 1.01 | [29] 0.837 | [30] 0.844 | [31] 0.918 | [32] 0.987 | [33] 0.991 | [8] 0.903 | [9] 0.96 | [34] 0.954 | [17] 0.957 | [35] 0.902 | [14] 0.893 | [15] 0.947 | [36] 0.801 | [37] 0.991

FC(F)(F)c1cc(NC2=NCCN=C(Nc3cc(C(F)(F)F)cc(C(F)(F)F)c3)SS2)cc(C(F)(F)F)c1
inactive: [1] 1.01 | [18] 1.01 | [19] 0.997 | [20] 0.993 | [21] 0.999 | [4] 1.04 | [22] 1 | [16] 1 | [23] 0.952 | [24] 0.997 | [25] 0.993 | [7] 0.989 | [26] 1.01 | [27] 0.977 | [28] 1.01 | [29] 0.978 | [30] 0.979 | [31] 0.975 | [32] 1 | [33] 1.02 | [8] 0.916 | [9] 1.02 | [34] 1.01 | [17] 1 | [35] 0.988 | [14] 1.05 | [15] 0.99 | [36] 0.95 | [37] 1.01
